Assay [1] in a line: qHTS assay to identify small molecule agonists of the vitamin D receptor (VDR) signaling pathway - cell viability counter screen (AID 743224). Also: nearly all actives have a fitted effect of over 50% in size. Also: potency is read from the fitted curve at half-maximal effect. In short, it runs like this: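 VDR-bla cells were preincubated 4 h at 37C/5% CO2, then exposed to compounds for 16 h. After the 2 h room-temperature bla FRET read, CellTiter-Glo was added to the same wells and luminescence read after 30 min.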
(In general: Quantitative high-throughput screening tests each substance at several concentrations.)

Assay [2] in a line: qHTS assay to identify small molecule antagonists of the vitamin D receptor (VDR) signaling pathway - cell viability counter screen (AID 743225). Also: nearly all actives have a fitted effect of over 50% in size. Also: potency is read from the fitted curve at half-maximal effect. In short, it runs like this: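 Same-well multiplex: following 16 h treatment of HEK 293T cells carrying a UAS-driven beta-lactamase reporter with compound and agonist (3 nM final), and a 2 h FRET substrate step, CellTiter-Glo was added and luminescence read after 30 min.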

A short description of assay [3]: qHTS assay to identify small molecule agonists of the endoplasmic reticulum stress response signaling pathway (AID 1159516; active = well fitted activation curve with a large enough effect in the signal ratio in the repeat runs, not every such curve was filed as active; the % refers to the signal ratio). In short, it runs like this:
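CellSensor ESRE-bla HeLa cells, carrying a beta-lactamase reporter driven by the ER stress response element, were plated overnight and exposed to compounds for 5 hr at 37 C. Reporter activity was read as FRET substrate fluorescence after 2 hr at room temperature.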

A short description of assay [4]: qHTS assay to identify small molecule antagonists of the retinoid-related orphan receptor gamma (ROR-gamma) signaling pathway - cell viability counter screen (AID 1159520). Also: nearly all actives have a fitted effect of over 50% in size. In short, it runs like this:
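Tet-on ROR gamma CHO cells (1,000/well) were plated 4 hr, given compounds in DMSO for 2 hr at 37 C, then induced with 1 uM final doxycycline for 16 hr. Viability was read as ATP by CellTiter-Glo luminescence after 30 min.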

In assay [5] the target is Nuclear receptor ROR-gamma (Homo sapiens) (UniProt P51449). As to the kind of experiment: qHTS assay to identify small molecule antagonists of the retinoid-related orphan receptor gamma (ROR-gamma) signaling pathway (AID 1159521;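 also: CHO cells with doxycycline inducible ROR-gamma driving an RORE luciferase reporter; top concentration of the series differs between compounds; nearly all actives have a fitted effect of over 50% in size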). In short, it runs like this:
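Inducible-expression reporter assay: doxycycline (1 uM final) switched on RORγ in CHO cells bearing a ROR response element-luciferase construct, with test compounds present from 2 h beforehand. Decreased luminescence after 16 h defined antagonist activity.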

A short description of assay [6]: qHTS assay to identify small molecule agonists of the AP-1 signaling pathway - cell viability counter screen (AID 1159525; calls by dose curve; also: nearly all actives have a fitted effect of over 55% in size). In short, it runs like this:
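ME-180 AP-1-bla, 2500 cells/well, Opti-MEM + 0.5% dialyzed FBS; overnight 37 °C; cpd 15-pt titration, 5 h 37 °C; CellTiter-Glo 30 min RT; luminescence read; normalised to TOAB and DMSO controls.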

Assay [7] is described as follows: qHTS assay to identify small molecule agonists of the AP-1 signaling pathway (AID 1159526; calls by dose curve).
The target of assay [8] is Retinoic acid receptor RXR-alpha (Homo sapiens) (UniProt P19793). Put plainly: qHTS assay to identify small molecule agonists of the RXR signaling pathway (AID 1159527; calls by dose curve; also: nearly all actives have a fitted effect of over 35% in size). In short, it runs like this: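 Compounds in DMSO were added to RXR-alpha-UAS-bla HEK 293T cells kept in 2% charcoal-stripped serum, and incubated 16 hr at 37 C with 5% CO2. Reporter signal came from a 2 hr B/G FRET substrate step.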

Assay [9] is described as follows: qHTS assay to identify small molecule antagonists of the retinoid acid receptor (RAR) signaling pathway - cell viability counter screen (AID 1159551). Also: nearly all actives have a fitted effect of over 35% in size. The gist of the method: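 C3RL4 cells were seeded overnight at 37 C, then treated with compounds plus 1 uM (final) retinol for 6 h at 37 C. Viability was read as ATP by CellTiter-Glo luminescence after 30 min at room temperature.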

The nature of assay [10]: qHTS assay to identify small molecule antagonists of the retinoic acid receptor (RAR) signaling pathway (AID 1159552; also: nearly all actives have a fitted effect of over 50% in size; also: potency is read from the fitted curve at half-maximal effect). In short, it runs like this:
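Antagonism of retinol-induced RARE reporter activity was measured in C3RL4 cells. Exposure to compounds and 1 uM final retinol lasted 6 hr at 37 C, with luminescence as endpoint.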

Assay [11] in a line: qHTS assay to identify small molecule agonists of the retinoic acid receptor (RAR) signaling pathway (AID 1159553). Also: potency is read from the fitted curve at half-maximal effect. The settings on record: C3RL4 RARE luciferase reporter, agonist, 6 h; activation: at 73.3 µM (top of the series) unless noted. The gist of the method:
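C3RL4 cells carrying a RARE luciferase reporter were plated overnight at 37 C, then exposed to compounds in DMSO for 6 hr at 37 C and 5% CO2. Luminescence was read 30 min after luciferase reagent addition at room temperature.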

Assay [12] can be described thus: qHTS assay to identify small molecule antagonists of the estrogen related receptor (ERR) signaling pathway - cell viability counter screen (AID 1224818).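 Also: viability measured after 17.5 h of compound exposure.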 In short, it runs like this: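 ERR reporter cells plated 6 h at 37 C/5% CO2, then compounds in DMSO pin-transferred and incubated 17.5 h at 37 C. Viability read as CellTiter-Fluor fluorescence after 30 min at 37 C.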

Assay [13] in a line: qHTS assay to identify small molecule antagonists of the estrogen related receptor (ERR) signaling pathway (AID 1224819). In short, it runs like this: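 ERR reporter cells were plated at 2,000 cells/well and left 6 h at 37 C/5% CO2 before pin-tool transfer of compounds in DMSO. After 18 h at 37 C, One-Glo was added and luminescence was read 30 min later at room temperature.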

A short description of assay [14]: qHTS assay to identify small molecule agonists of the estrogen related receptor (ERR) signaling pathway (AID 1224820). The gist of the method: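 ERR reporter cells (NTP line) plated 2,000/well, incubated 6 h at 37 C/5% CO2, then pinned with compounds in DMSO and held 18 h at 37 C. One-Glo added; luminescence read after 30 min at room temperature.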
Assay [15] can be described thus: qHTS assay to identify small molecule agonists of the estrogen related receptor signaling pathway with the pleiotropic PPARgamma coactivator (PGC) (AID 1224823). In short, it runs like this: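 PGC/ERR reporter cells were seeded, rested 6 h at 37 C/5% CO2, then exposed to compounds in DMSO by pin transfer for 18 h at 37 C. Luciferase activity was read as luminescence after One-Glo reagent and 30 min at room temperature.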

Assay [16] in a line: qHTS assay to identify small molecule agonists of the endoplasmic reticulum stress response signaling pathway - cell viability counter screen (AID 1159517; calls by dose curve; also: nearly all actives have a fitted effect of over 50% in size). The gist of the method:
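Luminescence readout: CellTiter-Glo, 30 min RT, same wells as the ESRE-bla reporter read. HeLa ESRE-bla, 1,500 cells/well, o/n 37 C; cpd 5 hr 37 C/5% CO2.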

Assay [17] is described as follows: qHTS assay to identify small molecule agonists of the RXR signaling pathway - cell viability counter screen (AID 1159529). Also: nearly all actives have a fitted effect of over 50% in size. Also: potency is read from the fitted curve at half-maximal effect. The gist of the method:
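Counter screen: CellTiter-Glo luminescence. Cells: RXR-alpha-UAS-bla HEK 293T. Medium: 2% charcoal-stripped FBS. Treatment: 16 h, 37 C. Reagent incubation: 30 min, RT.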

Assay [18] concerns estrogen-related receptor alpha (ERRalpha) with PGC-1alpha coactivator, human. Put plainly: qHTS assay to identify small molecule antagonists of the estrogen related receptor signaling pathway with the pleiotropic PPARgamma coactivator (PGC) (AID 1224821; calls by dose curve). In short, it runs like this:
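Cells engineered for PGC/ERR signalling (line from NTP) were plated 6 h at 37 C/5% CO2, then exposed to DMSO-dissolved compound for 18 h at 37 C. Luciferase activity was read by One-Glo luminescence after 30 min at room temperature.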

A short description of assay [19]: qHTS assay to identify small molecule antagonists of the estrogen related receptor signaling pathway with the pleiotropic PPARgamma coactivator (PGC) cell viability counter screen (AID 1224822). In short, it runs like this:
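PGC/ERR cells were seeded at 2,000 cells/well, rested 6 h at 37 C/5% CO2, then given compounds in DMSO by pin tool and incubated 17.5 h at 37 C. Viability came from CellTiter-Fluor fluorescence after 30 min.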

Values joined by “and” are separate entries in the source; they are usually repeats but may differ in a detail not shown here. Identical values can stand only once. Records with an inconclusive call do not appear. Active and inactive are the calls of the source. Unless noted, calls follow the shape of the dose curve; as a rule, active = well fitted curve in the direction sought with a large enough effect in the repeat runs; inconclusive = weak or mixed curves; inactive = no such curve, though single readings can be large; an effect the other way counts as inactive or inconclusive.

Consider 17 molecules from PubChem BioAssay (Tox21).

Sequence of Retinoic acid receptor RXR-alpha (Homo sapiens) (P19793 whole entry, looked up): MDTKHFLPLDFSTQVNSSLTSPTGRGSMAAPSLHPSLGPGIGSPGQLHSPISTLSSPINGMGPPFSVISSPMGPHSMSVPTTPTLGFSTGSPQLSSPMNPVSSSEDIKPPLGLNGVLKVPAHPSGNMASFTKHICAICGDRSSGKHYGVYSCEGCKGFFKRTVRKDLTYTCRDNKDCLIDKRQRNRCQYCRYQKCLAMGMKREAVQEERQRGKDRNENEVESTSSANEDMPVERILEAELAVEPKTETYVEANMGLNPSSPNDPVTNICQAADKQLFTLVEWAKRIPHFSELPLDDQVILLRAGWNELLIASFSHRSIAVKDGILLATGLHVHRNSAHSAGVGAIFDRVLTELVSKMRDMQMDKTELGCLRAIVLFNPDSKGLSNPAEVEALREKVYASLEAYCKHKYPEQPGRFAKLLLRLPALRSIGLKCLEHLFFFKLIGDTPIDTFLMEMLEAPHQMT

`O=C(O)c1cc(=O)c2ccccc2o1`: the Potency entry in [1], in assay [2], in assay [3], in [4], in assay [5] and in assay [6] was “inactive” each time. The Potency entry in assay [7], in assay [8], in assay [9], in assay [10] and in assay [11] was “inactive” each time.

With `CC(=O)[C@H]1CC[C@H]2[C@@H]3CCC4=CC(=O)CC[C@]4(C)[C@H]3CC[C@]12C`, the Potency result in assay [3], in assay [6] and in assay [7] was “inactive” throughout. The Potency in [10] is 48.3 µM (active) and 30.6 µM (active); in assay [13] it was 11.9 µM (active). Moreover, the call in [12], in assay [14] and in assay [15] was inactive.

For the molecule `Sc1nc2ccccc2s1`, the Potency entry in [2], in assay [3], in [16], in assay [6], in assay [17] and in [9] was “inactive” throughout. Besides, in assay [10], the Potency result is “inactive”.

`COc1cccc(OC)c1C(=O)O`: the Potency entry in assay [1], in [3], in assay [4], in assay [5], in [6] and in assay [7] was “inactive” each time. Besides, the Potency entry in assay [8] and in [9] was “inactive” each time.

As to `CC(=O)Oc1cc2c(s1)CCN(C(C(=O)C1CC1)c1ccccc1F)C2` (centres undefined), the Potency result in assay [1], in assay [3], in assay [4], in assay [5], in [6] and in [7] was “inactive” in each case. The Potency entry in [17], in assay [9] and in assay [11] was “inactive” in each case.

As to `CC(C(=O)O)c1ccc2c(c1)[nH]c1ccc(Cl)cc12` (centres undefined), the Potency entry in [1], in assay [2], in assay [4], in [5], in [6] and in assay [7] was “inactive” each time. The Potency entry in [17], in assay [9], in assay [10] and in [11] was “inactive” throughout.

As to `COc1ccc(NC(=O)CC(C)=O)cc1`, the Potency result in assay [1], in [2], in [16], in [4], in assay [5] and in assay [6] was “inactive” throughout. Moreover, the Potency entry in assay [7], in assay [8], in assay [17], in [9] and in [10] was “inactive” throughout.

As for `Cc1c(N)cccc1C(F)(F)F`, the Potency result in [1], in [16], in assay [4], in assay [5], in assay [6] and in [7] was “inactive” in each case. Moreover, the Potency entry in assay [8], in assay [9], in assay [10] and in [11] was “inactive” throughout.

For the molecule `CC[C@H](C)COC(=O)/C=C/c1ccc(N=Cc2ccc(OC)cc2)cc1`, the Potency result in assay [3], in assay [5] and in assay [10] was “inactive” each time. Also, the Potency in [11] is 1.22 µM (active).

`OCCN1CCN(CCCN2c3ccccc3Sc3ccc(C(F)(F)F)cc32)CC1`: the Potency in [2] and in [17] was 23.9 µM (active) throughout. Besides, the Potency result in assay [3], in [6], in assay [9] and in assay [18] was “inactive” in each case. Further, the call in [14] was inactive.

For the molecule `O=c1c(O)c(-c2ccc(O)cc2O)oc2cc(O)cc(O)c12`, the Potency entry in assay [2], in [4], in [5], in [6], in assay [7] and in [8] was “inactive” each time. In addition, the Potency result in assay [9] and in [19] was “inactive” throughout. For the same molecule, in assay [12], the result was inactive.

On to `O=C1OC2(c3ccc(O)cc3Oc3cc(O)ccc32)c2ccc(N=C=S)cc21`, for which the Potency entry in assay [1], in assay [2], in [16], in assay [4], in [5] and in [6] was “inactive” throughout. Further, the Potency entry in [7], in [17], in assay [9], in assay [10] and in [11] was “inactive” each time.

For the molecule `CNC(=O)c1ccccc1Sc1ccc2c(/C=C/c3ccccn3)n[nH]c2c1`, the Potency in assay [1] was 29.8 µM (active); in [2] it was 23.9 µM (active); in [11] it was 0.188 µM (active). Besides, the Potency result in [3], in assay [6], in assay [7], in assay [9] and in [10] was “inactive” each time.

For `CCCCC/C=C\C/C=C\CCCCCCCC(=O)O`, the Potency result in assay [1], in assay [16], in assay [5], in [6], in assay [7] and in [9] was “inactive” throughout. Besides, the Potency entry in assay [11] was “inactive”.

Consider `Cc1nc2n(c(=O)c1CCN1CCC(c3noc4cc(F)ccc34)CC1)CCCC2`, for which the Potency result in assay [1], in assay [2], in assay [3], in assay [4], in assay [5] and in assay [6] was “inactive” in each case. Also, the Potency entry in assay [7], in assay [9], in [10] and in [11] was “inactive” in each case.

Take `COC(=O)c1ccccc1OC`: the Potency result in assay [1], in assay [2], in [3], in assay [4], in assay [6] and in assay [7] was “inactive” throughout. The Potency result in assay [17], in [9], in assay [10] and in assay [11] was “inactive” each time.

As for `CC(C)(C)C1CCC(=O)CC1`, the Potency in assay [1] is 49 µM (active). In addition, the Potency result in assay [2], in assay [3], in [4], in assay [5], in assay [6] and in assay [17] was “inactive” throughout. For the same molecule, the Potency result in [9] and in [10] was “inactive” in each case.
